The panel holds about 83,000 compounds, 20% with a hit somewhere; the sample as a whole holds those more often.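 Treatment: one concentration, 48 hours, 96-well format. Scoring: percent growth, with anything below 10 considered active.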 Unmarked numbers belong to inactive results. The source made the active and inactive calls.
What was measured:
Assay in all cases: NCI-60 one-dose screen, 48 h (100 = growth as untreated, 0 = no growth, -100 = all killed)
Conditions in all cases: 10 µM unless noted
T-47D breast = test system: T-47D breast
BT-549 breast = test system: BT-549 breast
SW-620 colon = test system: SW-620 colon
MCF7 breast = test system: MCF7 breast
HCT-116 colon = test system: HCT-116 colon
HCC-2998 colon = test system: HCC-2998 colon
KM12 colon = test system: KM12 colon
MDA-MB-435 melanoma = test system: MDA-MB-435 melanoma

## COc1ccc(-c2cn[nH]c2-c2cc(OC)c3c(c2)OCCO3)cc1
T-47D breast
  growth: 49.5%
BT-549 breast
  growth: 53.3%
SW-620 colon
  growth: 25.5%
MCF7 breast
  growth: 19.6%
HCT-116 colon
  growth: 10.5%
HCC-2998 colon
  growth: 25.3%
KM12 colon
  growth: 3.46% (active)

## C=C1C(=O)O[C@H]2[C@H](O)[C@@H](C)CCC/C(C)=C/CC[C@@]3(C)O[C@@H]3C[C@@H]12
T-47D breast
  growth: 97.2%
MDA-MB-435 melanoma
  growth: 94.4%
SW-620 colon
  growth: 79.9%
MCF7 breast
  growth: 69.1%
HCT-116 colon
  growth: 74.3%
HCC-2998 colon
  growth: 111%
KM12 colon
  growth: 119%

## Clc1nc2ccccc2nc1CI
T-47D breast
  growth: 108%
BT-549 breast
  growth: 92%
MDA-MB-435 melanoma
  growth: 89.2%
SW-620 colon
  growth: 36.3%
MCF7 breast
  growth: 91.1%
HCC-2998 colon
  growth: 117%
KM12 colon
  growth: 104%

## Clc1ccc(-c2nc(-c3ccco3)cn3ccnc23)cc1
T-47D breast
  growth: 40.2%
BT-549 breast
  growth: 84.5%
MDA-MB-435 melanoma
  growth: 78.6%
SW-620 colon
  growth: 72.7%
MCF7 breast
  growth: 27.2%
HCC-2998 colon
  growth: 58.2%
KM12 colon
  growth: 48.7%

## COc1ccc(S(=O)(=O)NCCNc2nccc(-c3c(-c4ccccc4)nc4sccn34)n2)cc1
T-47D breast
  growth: 10.9%
BT-549 breast
  growth: 34.7%
MDA-MB-435 melanoma
  growth: 11.2%
SW-620 colon
  growth: 36.5%
MCF7 breast
  growth: 4.01% (active)
HCC-2998 colon
  growth: 60.7%
KM12 colon
  growth: 9.45% (active)

## Cc1ccc(C2=NN(c3ccc(S(N)(=O)=O)cc3)C(c3cn(-c4ccccc4)nc3-c3ccccc3)C2)cc1 (stereo unspecified)
T-47D breast
  growth: 83.7%
MDA-MB-435 melanoma
  growth: 62.7%
SW-620 colon
  growth: 86.5%
MCF7 breast
  growth: 55.9%
HCC-2998 colon
  growth: 118%
KM12 colon
  growth: 41.1%

## NC(=S)NN=C1CCCCC1
BT-549 breast
  growth: 85.6%
MDA-MB-435 melanoma
  growth: 88.8%
SW-620 colon
  growth: 69.1%
MCF7 breast
  growth: 15.9%
HCT-116 colon
  growth: 8.08% (active)
HCC-2998 colon
  growth: 105%
KM12 colon
  growth: 107%

## CCCCCC/C=C\CCCCCCCCOc1ccc(CCOP(=O)(O)OCC[N+](C)(C)C)cc1
BT-549 breast
  growth: 91.2%
MDA-MB-435 melanoma
  growth: 100%
SW-620 colon
  growth: 93.2%
MCF7 breast
  growth: 79.2%
HCT-116 colon
  growth: 50.2%
HCC-2998 colon
  growth: 89.2%
KM12 colon
  growth: 59.3%

## COC12CC(=O)C(C(C)=O)=C(O)C1(C)c1c(O)c(C)c(O)c(C(C)=O)c1O2 (stereo unspecified)
BT-549 breast
  growth: 78.7%
MDA-MB-435 melanoma
  growth: 87.3%
SW-620 colon
  growth: 80.2%
MCF7 breast
  growth: 80.9%
HCT-116 colon
  growth: 80.6%
HCC-2998 colon
  growth: 65.9%
KM12 colon
  growth: 49.6%

## COc1ccc(Cl)cc1NC(N)=S
BT-549 breast
  growth: 107%
MDA-MB-435 melanoma
  growth: 104%
SW-620 colon
  growth: 104%
MCF7 breast
  growth: 96.2%
HCT-116 colon
  growth: 102%
HCC-2998 colon
  growth: 102%
KM12 colon
  growth: 105%

## Oc1ccc(N=Cc2ccccc2)cc1
BT-549 breast
  growth: 70.7%
MDA-MB-435 melanoma
  growth: 97.8%
SW-620 colon
  growth: 99.9%
MCF7 breast
  growth: 84.8%
HCT-116 colon
  growth: 60.8%
HCC-2998 colon
  growth: 100%
KM12 colon
  growth: 91.3%

## CC(=O)OCC1OC(OCC2OC(OC(C)=O)C(OC(C)=O)C(OC(C)=O)C2OC(C)=O)C(OC(C)=O)C(OC(C)=O)C1OC(C)=O (stereo unspecified)
BT-549 breast
  growth: 100%
MDA-MB-435 melanoma
  growth: 104%
SW-620 colon
  growth: 105%
MCF7 breast
  growth: 94.9%
HCT-116 colon
  growth: 99%
HCC-2998 colon
  growth: 96.2%
KM12 colon
  growth: 108%

## Nc1c(C(=O)Nc2cccc([N+](=O)[O-])c2)sc2nc3c(cc12)C(O)CCC3 (stereo unspecified)
BT-549 breast
  growth: 58.1%
MDA-MB-435 melanoma
  growth: -22.9% (active)
SW-620 colon
  growth: 37.9%
MCF7 breast
  growth: 15.2%
HCT-116 colon
  growth: 24.1%
HCC-2998 colon
  growth: 87.6%
KM12 colon
  growth: 33.4%

## COc1cccc2cc(-c3cc4ccccc4[nH]3)c(=NC(=O)c3ccc(Cl)cc3)oc12
BT-549 breast
  growth: 62.7%
MDA-MB-435 melanoma
  growth: 33.1%
SW-620 colon
  growth: 7.3% (active)
MCF7 breast
  growth: 73.5%
HCT-116 colon
  growth: 26.9%
HCC-2998 colon
  growth: 75.7%
KM12 colon
  growth: 33.9%

## COc1cccc2cc(-c3cc4ccccc4[nH]3)/c(=N/C(=S)Nc3ccccc3)oc12
BT-549 breast
  growth: 95.2%
MDA-MB-435 melanoma
  growth: 87.9%
SW-620 colon
  growth: 74.1%
MCF7 breast
  growth: 79.5%
HCT-116 colon
  growth: 59.6%
HCC-2998 colon
  growth: 82.6%
KM12 colon
  growth: 88.3%

## CCCCCCCCCCCCCCCCCCOc1cccc(CCOP(=O)(O)OCC[N+](C)(C)C)c1
BT-549 breast
  growth: 92.5%
MDA-MB-435 melanoma
  growth: 93.6%
SW-620 colon
  growth: 94.3%
MCF7 breast
  growth: 88.8%
HCT-116 colon
  growth: 70%
HCC-2998 colon
  growth: 82.5%
KM12 colon
  growth: 50.1%

## Cc1c(C2=NNC(c3ccc4c(c3)OCO4)C2)[n+]([O-])c2ccccc2[n+]1[O-] (stereo unspecified)
BT-549 breast
  growth: 91%
MDA-MB-435 melanoma
  growth: 108%
SW-620 colon
  growth: 98.4%
MCF7 breast
  growth: 92.8%
HCT-116 colon
  growth: 99.2%
HCC-2998 colon
  growth: 84.2%
KM12 colon
  growth: 113%

## CCCCCCCC/C=C\CCCCCCCCOc1ccccc1CCOP(=O)(O)OCC[N+](C)(C)C
BT-549 breast
  growth: 88.3%
MDA-MB-435 melanoma
  growth: 92.7%
SW-620 colon
  growth: 67.8%
MCF7 breast
  growth: 74.2%
HCT-116 colon
  growth: 27.2%
HCC-2998 colon
  growth: 74.3%
KM12 colon
  growth: 21.8%

## CCCCCCCCCCCCOB(OCCCCCCCCCCCC)OCCCCCCCCCCCC
BT-549 breast
  growth: 96.7%
MDA-MB-435 melanoma
  growth: 114%
SW-620 colon
  growth: 117%
MCF7 breast
  growth: 97.5%
HCT-116 colon
  growth: 123%
HCC-2998 colon
  growth: 91.6%
KM12 colon
  growth: 102%

## O=C(NCCCN1CCN(CCCNC(=O)C2CCCCC2)CC1)C1CCCCC1
BT-549 breast
  growth: 96.4%
MDA-MB-435 melanoma
  growth: 96.4%
SW-620 colon
  growth: 95%
MCF7 breast
  growth: 95.7%
HCT-116 colon
  growth: 95.6%
HCC-2998 colon
  growth: 99.9%
KM12 colon
  growth: 104%

## Cc1cc(Nc2nc(-c3ccncc3)nc3ccccc23)n[nH]1
BT-549 breast
  growth: 82.7%
MDA-MB-435 melanoma
  growth: 40.3%
SW-620 colon
  growth: 78.3%
MCF7 breast
  growth: 40.2%
HCT-116 colon
  growth: 39.3%
HCC-2998 colon
  growth: 72%
KM12 colon
  growth: 18.8%

## C=C1C(=O)O[C@H]2[C@H]1CC/C(COC(=O)NCCc1cccc(OC)c1)=C\CC[C@@]1(C)O[C@@H]21
BT-549 breast
  growth: 27.8%
MDA-MB-435 melanoma
  growth: 39.6%
SW-620 colon
  growth: -10.8% (active)
MCF7 breast
  growth: 14.7%
HCT-116 colon
  growth: -63.9% (active)
HCC-2998 colon
  growth: 83.5%
KM12 colon
  growth: 63.7%

## COc1ccc(NC(=S)/N=c2\oc3c(OC)cccc3cc2-c2cc3ccccc3[nH]2)cc1
BT-549 breast
  growth: 90.4%
MDA-MB-435 melanoma
  growth: 77.2%
SW-620 colon
  growth: 84.3%
MCF7 breast
  growth: 81%
HCT-116 colon
  growth: 64.7%
HCC-2998 colon
  growth: 101%
KM12 colon
  growth: 73.2%

## CNC(=O)c1cc(Oc2ccc3c(c2)sc2nc(-c4ccc(Cl)cc4)cn23)ccn1
BT-549 breast
  growth: 87.8%
MDA-MB-435 melanoma
  growth: 97.7%
SW-620 colon
  growth: 97.3%
MCF7 breast
  growth: 72%
HCT-116 colon
  growth: 80.9%
HCC-2998 colon
  growth: 90.1%
KM12 colon
  growth: 92.9%

## COc1ccc(/C=C/c2cc(N3CCOCC3)c3cc(F)c(F)cc3n2)cc1OC
BT-549 breast
  growth: 45.2%
MDA-MB-435 melanoma
  growth: 51%
SW-620 colon
  growth: 45.8%
MCF7 breast
  growth: 22.1%
HCT-116 colon
  growth: 24.5%
HCC-2998 colon
  growth: 29%
KM12 colon
  growth: 33.3%

## CCN1C(=S)N(CC)C2Nn3c(s/c(=C4\C(=O)N(C)c5ccccc54)c3=O)=NC21 (stereo unspecified)
BT-549 breast
  growth: 74.7%
MDA-MB-435 melanoma
  growth: -43.1% (active)
SW-620 colon
  growth: 41.1%
MCF7 breast
  growth: 29.8%
HCT-116 colon
  growth: 7.36% (active)
HCC-2998 colon
  growth: 79%
KM12 colon
  growth: 27.4%

— PubChem BioAssay (NCI)
